Screening results: PubChem BioAssay, National Center for Advancing Translational Sciences (NCATS)
GLP-1R inv ag = qHTS of GLP-1 Receptor Inverse Agonists (Inhibition Mode); 410,000 compounds, 1.6% hits; Glucagon-like peptide 1 receptor (Homo sapiens), P43220; Potency, µM (top dose mostly 38.3 µM), actives largely listed as inhibitors; HEK293 GLP-1R CRE-luciferase, luminescence, 24 h; GLP-1R form is constitutively active; note: nearly all actives have a fitted effect of over 55% in size
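Seeding at 200 cells/uL, 12 h culture, 24 hr compound treatment, then luciferase reagent and a luminescence read; cells are HEK293 stably expressing a constitutively active GLP-1R plus cAMP-responsive luciferase.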
GLP-1R agonist = qHTS of GLP-1 Receptor Agonists; Glucagon-like peptide 1 receptor (Homo sapiens), P43220; HEK293 GLP-1R CRE-luciferase, luminescence, 4-6 h; cells express a hypersensitive GLP-1R form; Potency, µM (titrated, usually from 45.6 µM), actives largely listed as activators; 380,000 compounds, 0.007% hits; AID 624172, 2012
D3 ag = qHTS of D3 Dopamine Receptor Agonist: qHTS. D(3) dopamine receptor (Homo sapiens), P35462. D3R DiscoveRx beta-arrestin cells, luminescence, 90 min. max activation, %. 410,000 compounds, 0.58% hits. AID 652048, 2013; in the data active = max activation above about 30%
Target sequence (P35462 whole entry, looked up): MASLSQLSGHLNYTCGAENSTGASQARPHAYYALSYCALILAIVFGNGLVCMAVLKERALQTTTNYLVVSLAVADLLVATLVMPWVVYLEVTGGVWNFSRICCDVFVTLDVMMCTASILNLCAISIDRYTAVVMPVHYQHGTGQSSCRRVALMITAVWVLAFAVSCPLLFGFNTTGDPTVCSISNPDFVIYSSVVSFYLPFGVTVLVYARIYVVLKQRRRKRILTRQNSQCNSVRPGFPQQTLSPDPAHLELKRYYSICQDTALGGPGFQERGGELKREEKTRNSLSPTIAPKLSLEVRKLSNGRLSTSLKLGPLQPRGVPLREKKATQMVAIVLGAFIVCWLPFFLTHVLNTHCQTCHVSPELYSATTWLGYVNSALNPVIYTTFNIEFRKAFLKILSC
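Agonist mode: compounds and dopamine controls were applied to plated cells for 90 min at 37 degrees C after an overnight attachment at 1500 cells/well. Luminescent read-out followed 30 - 60 minutes at room temperature with DiscoveRx detection reagent.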
D3 antag = qHTS of D3 Dopamine Receptor Antagonist: qHTS; D3R cells, DiscoveRx beta-arrestin luminescence, antagonist mode; active compounds read low; max response, negative = inhibition, %; 360,000 compounds, 2.5% hits; in the data active = max response below about -50%; inconclusive = no clear call, values can overlap the other calls
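Cells plated overnight at 1500 cells/well, then exposed to library compounds with dopamine controls for 90 minutes at 37 degrees C. DiscoveRx reagent added for 30–60 minutes at room temperature; luminescence read, quantitative HTS format.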
A number is an active result; – = inactive; ? = inconclusive; · = not tested or not shown; [ ] = another dose, or the depositor's remark. This is a sample that favours compounds with a hit; in the whole collection about 4.3% have one here. Unless noted, calls come from the whole dose curve; as a rule, active = well fitted curve in the direction sought with a large enough effect; inconclusive = small, poorly fitted or top-dose-only effect, or another doubt; inactive = no such curve, though single readings can be large; an effect the other way counts as inactive or inconclusive.

SMILES	GLP-1R inv ag	GLP-1R agonist	D3 ag	D3 antag
CC(=O)Oc1cccc2c1C(=O)c1c(OC(C)=O)cc(C(=O)O)cc1C2=O	–	–	–	-121.9
Cc1ccc(C2(C)NC(=O)N(CC(=O)N3CCN(S(=O)(=O)c4cccs4)CC3)C2=O)cc1 (stereo not given)	–	–	–	-53.4
O=[N+]([O-])c1cccc(/C=N\N=C2c3ccccc3-c3ccccc32)c1O	–	–	–	-74
O=C(NCc1ccccc1Cl)c1ccc2c(c1)NC(=O)C(CS(=O)(=O)Cc1ccc(F)cc1Cl)N2 (stereo not given)	–	·	47.3	·
CCOC(=O)C1CCN(Cc2ccc(F)cc2F)CC1	–	–	–	?
O=C(CNc1cccc(C(F)(F)F)c1)Nc1cccc(S(=O)(=O)N2CCCC2)c1	2.51µM	–	–	–
Cc1ccc(-c2csc(Nc3ccccn3)n2)cc1	?	–	–	–
C=C1C(=O)O[C@@H]2[C@H]1CC[C@H](C)[C@]1(O)CCC(=O)[C@@]21C	8.9µM	–	–	–
CC1(C)Oc2ccc3ccc(=O)oc3c2/C(=C/NNC(N)=O)C1=O	–	–	–	-111
COc1cccc(CN2CCc3[nH]c(=S)[nH]c(=O)c3C2)c1	–	–	–	–
CCc1c(C)[nH]c2c1C(=O)C(CN1CCOCC1)CC2 (stereo not given)	–	–	–	-102
COCCc1nn2c(=O)cc(COC(=O)COc3ccc(F)cc3)nc2s1	–	·	–	·
Cc1ccc([N+](=O)[O-])cc1S(=O)(=O)N1CCn2cccc2C1c1ccc(F)c(F)c1 (stereo not given)	?	·	–	·
Cn1c2ccccc2c2cnn(CC(=O)NCCCN3CCN(c4ccccc4F)CC3)c(=O)c21	–	–	–	-90
O=C1C(=Cc2ccncc2)CCCc2ccccc21	–	–	–	–
CC(C)C1C(C#N)=C(N)SC(N)=C1C#N	–	–	–	?
O=C1c2ccccc2S(=O)(=O)N1Cc1nc2ccccc2s1	4µM	–	–	–
Cc1c(C(=O)Nc2ccncc2)oc2ccccc12	–	–	52	–
COc1cc(-c2nc(-c3cccc(C)c3)no2)cc(OC)c1OC	–	–	58.1	–
Cc1cc(C)cc(N2CC(c3nnc(NC(=O)c4ccco4)s3)CC2=O)c1 (stereo not given)	–	·	–	·
CCOc1ccccc1NC(=O)NC(CC)c1c(-n2cccc2)sc2c1CCN(C)C2 (stereo not given)	–	·	–	·
CC(=O)c1sc2nc(-c3ccccc3)cc(C)c2c1N	–	–	–	–
COc1ccc(OC)c(S(=O)(=O)NCC(c2ccc(N(C)C)cc2)N2CCOCC2)c1 (stereo not given)	–	·	–	·
COc1ccc(Cl)cc1NC(=O)CN(c1cccc(C)c1C)S(=O)(=O)c1ccccc1	?	–	–	·
Cc1ccc2[nH]c(C(=O)N/N=C/c3ccccc3C(=O)O)c(-c3ccccc3)c2c1	?	–	–	–
SMILES	GLP-1R inv ag	GLP-1R agonist	D3 ag	D3 antag
COC(=O)c1ccc(N/N=C/c2cc([N+](=O)[O-])cc(OC)c2O)cc1	?	–	–	–
C[C@@H]1CN([C@H](C)CO)C(=O)c2c(c3ccccc3n2C)-c2ccccc2CO[C@H]1CN(C)Cc1ccc(C(F)(F)F)cc1	5µM	–	–	–
CC1CCCN(C/C=C/c2ccccc2[N+](=O)[O-])C1 (stereo not given)	–	–	–	-91
CN(CCOC(=O)c1ccc2c(c1)OCCO2)Cc1ccccc1	–	–	–	-79
CCOC(=O)c1nnc2cc(-c3ccc(Br)cc3)nn2c1C	–	–	–	–
CCCCCCNCc1cccc(Br)c1	–	–	–	-81
CN(C)C(CNC(=O)c1cc(S(=O)(=O)N(C)c2ccc(F)cc2)ccc1Cl)c1ccco1 (stereo not given)	?	–	–	–
COCCn1c(C)cc(C(=O)CSc2nnc(C)s2)c1C	1.3µM	–	–	–
CC(C)(C)c1cc(NC(=O)C2(C)CCN2C(=O)c2ccccc2CCc2ccccc2)no1 (stereo not given)	8.91µM	–	–	–
C/C=C/c1cccc(-c2nc(C(=O)N3CCN(C)CC3)cc3c2[C@@H](CCO)N(C(=O)NC(C)C)C3)c1	–	–	–	–
CC(=O)Nc1ccc(NC(=O)C2Cc3c(-c4ccc(Cl)cc4)ccnc3O2)cc1 (stereo not given)	–	–	–	–
Cc1noc(C)c1S(=O)(=O)N1CCCC(C(=O)NCCc2ccc(Cl)cc2)C1 (stereo not given)	–	–	–	-71.7
COc1ccc2c(c1)C1=NN(/C(C)=C/C(C)=O)C(c3ccc(F)cc3)C1CC2 (stereo not given)	–	–	–	–
CC(C)C12CN3CC(C(C)C)(CN(C1)C3c1ccccc1)C2O (stereo not given)	–	–	–	-84
Cc1ccc(NC(=O)CN(c2ccc(C)cc2)S(=O)(=O)c2cccc3nonc23)cc1	?	–	–	–
Cc1cc(C)c(S(=O)(=O)N2CCC(N3CCN(Cc4ccccc4)C(=O)C3=O)CC2)c(C)c1	–	·	–	·
Cc1cccc(N2CCN(S(=O)(=O)c3ccc4oc(=O)c5ncn(C)c5c4c3)CC2)c1C	–	·	–	·
Cc1ccc(SCCN2CCN(CCc3ccccc3)CCC2=O)cc1	–	–	–	-59.3
COc1cc(/C=N/NC(=O)COc2cccc(F)c2)ccc1OS(=O)(=O)c1ccc(C)cc1	?	–	–	-53.3
O=C1N(c2ccccc2)C(c2ccc(Cl)cc2)N2CCCN12 (stereo not given)	?	–	–	–
CC(=O)Nc1cccc(-c2ccnc3c2CC(C(=O)Nc2cccc(NS(C)(=O)=O)c2)O3)c1 (stereo not given)	–	–	–	–
COc1ccc(N(Cc2ccccc2)C(=O)CSc2nnc(Cn3nnc4ccccc43)o2)cc1	?	–	–	–
COc1cccc(OC)c1C(=O)NC(C)C12CC3CC(CC(C3)C1)C2 (stereo not given)	8.91µM	–	–	–
CN(C)C(=O)CSc1cccc2cccnc12	2.8µM	–	–	?
O=C(Cn1cc(S(=O)(=O)c2ccccc2)c(=O)c2cc3c(cc21)OCO3)Nc1ccccc1	–	–	–	·
SMILES	GLP-1R inv ag	GLP-1R agonist	D3 ag	D3 antag
Cc1cccc(C(=O)Nc2ccc(OCc3cc(=O)n4ccc(C)cc4n3)cc2)c1	–	·	–	·
Cc1cccc(N(CC(=O)Nc2cccc(Cl)c2C)S(C)(=O)=O)c1C	?	·	–	·
CC(C)(C)OC(=O)N1CCC(c2c(C(=O)N3CCN(C(=O)c4ccco4)CC3)cnn2-c2cccc(Cl)c2)CC1	–	–	–	–
CC(C)CCNC(=O)CN1C(=O)COc2ccc(S(=O)(=O)N3CCOCC3)cc21	–	–	–	·
FC(F)(F)c1ccc(Oc2ccc3ccccc3c2Br)nc1	10µM	–	–	–
Cc1ccc(C2Nc3cc(C)c(C)cc3-n3c(-c4ccccc4)c4c(=O)n(C)c(=O)n(C)c4c32)o1 (stereo not given)	?	·	–	·
Cc1cccc(N2CCN(C(=O)Cn3c(C)c4cnn(-c5ccccc5)c(=O)c4c3C)CC2)c1C	?	·	–	·
CCc1ccc(OCC(=O)Nc2cc(-c3ccc(C)cc3)no2)cc1	–	·	–	·
CCN1CCCC1CNS(=O)(=O)c1c(C)cc(C)cc1C (stereo not given)	–	–	–	-99.6
COC(=O)CNC(c1ccccc1)c1cc(Br)ccc1NC(=O)c1ccccc1 (stereo not given)	?	·	–	·
Cc1cccc(C(=O)NCCN2CCCC2)c1	–	–	–	-66
